Measured values published in PubChem BioAssay AID720650 (Broad Institute, 2013).
The source made the active and inactive calls. No rule for the calls is given here.

Experiment: Biochemical counterscreen for C difficile toxins, absence of UDPG, inhibitor dose response (AID 720650)
Conditions: series mostly up to 19.5 µM

Structure (SMILES) | AC50
O=C1Nc2ccccc2C1c1ncc(C(F)(F)F)cc1Cl (configuration not stated) | inactive
c1ccc(SCc2nc3ccccc3s2)nc1 | inactive
Nc1ccccc1-c1nc2ccncc2[nH]1 | inactive
Cn1c(=O)c2[nH]c(=S)n(Cc3ccccc3)c2n(C)c1=O | 14.4 µM (active)
CCOc1ccc2ccccc2c1/C=N/NC(=O)c1ccncc1 | inactive
CCOC(=O)N1CCN=C1SCc1ccc(Cl)c(Cl)c1 | inactive
Cc1cc(NC(=O)CCCN2C(=O)c3cccc4cccc(c34)C2=O)no1 | inactive
O=C(N/N=C/c1cccc([N+](=O)[O-])c1)c1ccc(Br)cc1 | inactive
COC(=O)c1ccc(C23CC4(C2)[C@H](CN(Cc2ccc(C(F)(F)F)cc2)[C@@H]4c2ccccc2)C3c2ccc(Cl)nc2)cc1 (some centres not stated) | inactive
CCS(=O)(=O)c1ccc2oc(Nc3ccc(C(C)(C)C)cc3)nc2c1 | inactive
COc1ccccc1C1=NNC(=NCc2ccccc2)SC1 | > 39 µM (inactive)
COCCCNC(=O)C1CCN(S(=O)(=O)c2c(C)noc2/C=C\c2ccc(OC)cc2)CC1 | inactive
COc1ccccc1/C=C/c1onc(C)c1S(=O)(=O)N1CCC(C(=O)NC(C)C)CC1 | inactive
CCNC(=O)C[C@@H]1CC[C@H]2[C@H](COc3ccc(NC(C)=O)cc3C(=O)N2C)O1 | inactive
Cc1ccc2c(c1)/C(=C/c1ccccc1C)C(=O)N2 | inactive
COc1ccc(S(=O)(=O)N2CCOCC2)cc1NC(=O)COC(=O)c1[nH]c(C)c(C(C)=O)c1C | > 39 µM (inactive)
C=CCn1c(SCC(=O)N2CC(=O)Nc3ccccc32)nc2scc(-c3ccccc3)c2c1=O | inactive
